Results on 44 sequences are retold here after the supplement of paper PMC11417369.

± gives the standard deviation of the averaged measurements. The full ranking holds about 25,000 sequences; the median of “ln(normalized median fluorescence intensity)” is about 8.9, and the highest 2% start at about 10. This is one part of a sample in which the highest values are shown more often than they occur.

The subject of the assay is PfAP2-LT AP2 domain (GST-tagged). As to the kind of experiment: gcPBM binding intensity (ln(normalized median fluorescence intensity)); higher = stronger DNA binding. In short, it runs like this:
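GST-tagged P. falciparum DNA-binding domains, expressed in E. coli (about 25 μg on average), were applied for 1 h to an Agilent 4 × 180k array of primer-extended double-stranded 36-bp intergenic genomic probes plus negative controls. The binding buffer was 1× PBS with 1% milk, 0.2 mg/ml BSA, 0.5% salmon testes DNA and 0.03% Triton X-100. Bound protein was detected with Alexa488 anti-GST antibody and scanned at 488 nm. Binding intensity is the highest Masliner-normalised natural-log median intensity across replicate spots of either probe orientation.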
In the case of “ATAATTTGTGGACACACACACACACCGACATATATA [CACACA_site8718]”, the “gcPBM binding intensity (ln)” value is 9.97 ± 0.33. The value for “ACAATTTATATTATATGTACTTAAAAAGTTCGTAAA [XGTACX_site6421]” was 8.47 ± 0.27; that for “AAAAAACAAAAACACACGCACACAAAAAAAAAAAAA [CACACA_site802]” was 9.4 ± 0.33. Turning to “TCGTAAACATATTGAAAAATATAAAAAGGGGTAATA [CACACA_negctrl_site619]”, the “gcPBM binding intensity (ln)” value was determined as 8.71 ± 0.56.

In the case of “ATAAAAATATAATTGAGTACATATGAATAGTCCTAT [XGTACX_site6281]”, the “gcPBM binding intensity (ln)” value is 8.65 ± 0.42. Then “AAAATTTAATATAATGCACACATAAAAAAAAAATCA [CACACA_site7882]”, with 8.87 ± 0.42; and “AAAAAAATGAAACACACACACACATATATATATATA [CACACA_site1043]”, with 10.1 ± 0.085.

“TTTTGAAGAAAATTCTTTTTTTTTTTTTTTTGTAAA [CACACA_negctrl_site102]”: the “gcPBM binding intensity (ln)” value worked out at 7.76 ± 0.65.

For “TATGATTTTTATATATGTACGTATGGTGTTTTACAA [XGTACX_site6100]”, the “gcPBM binding intensity (ln)” value amounted to 8.76 ± 0.41.

In the case of “TATATTTATATATGTTGTACTCTCCAATAATATTCC [XGTACX_site4438]”, the “gcPBM binding intensity (ln)” value is 8.76 ± 0.52.

In the case of “GTTCATAAATTAAACACACACACACGGCTGGATACC [CACACA_site7545]”, the “gcPBM binding intensity (ln)” value amounted to 9.79 ± 0.26. With “AAAAAAAAAAGAATAGCACACACACCGATATAAATA [CACACA_site8111]”, the “gcPBM binding intensity (ln)” value worked out at 9.71 ± 0.37. For “TGAACAACTATTACTGCACACATTCTTACACTATAT [CACACA_site4533]”, the “gcPBM binding intensity (ln)” value came out at 9.41 ± 0.45. As for “AACTTTTAGAAGAACACACACATATAGATTATGACC [CACACA_site6256]”, the “gcPBM binding intensity (ln)” value turned out to be 9.24 ± 0.33.

As for “ACATTCAATAAACGTCGTACACTTTCCTTTTTATGA [XGTACX_site3274]”, the “gcPBM binding intensity (ln)” value is 8.86 ± 0.52. The value for “ACCCTATAGGTAACTACACACCGCATATTGTTTACT [CACACA_site7436]” was 9.15 ± 0.34; that for “ATATAATAGTATATATGTACATATATTTAAATACTA [XGTACX_site1135]” was 8.82 ± 0.4; that for “CATACACCCCAACACACACACACACCCATATATAAT [CACACA_site8097]” was 10.3 ± 0.37. The value for “GTTACACAAACAAACACACACACACGCACGCACAAA [CACACA_site7191]” was 10 ± 0.2; that for “TATGAAGACACAAATACACACACTCAAAAAAAAAAA [CACACA_site2660]” was 9.41 ± 0.44; that for “AAGGTAAACGGACACACACACATACAAAAAAAAAAA [CACACA_site5961]” was 9.77 ± 0.67. Then “TATATATATGGACACACACACATATAAATAAATAAA [CACACA_site4406]”, with 9.71 ± 0.49; and “AAATTCCACCAACACACACACATATAAATAAATAAA [CACACA_site1233]”, with 9.86 ± 0.42; and “ACTTGTAAGAAACACACACACACACCCATATATATA [CACACA_site796]”, with 10.2 ± 0.16. For the sequence “TAGTATAATATGAACACACACACACCCACAAAAAAA [CACACA_site2009]”, the “gcPBM binding intensity (ln)” value was determined as 10 ± 0.29.

As for “GACGACTATATTAATTGTACTCAATTTAAGCATAAT [XGTACX_site2750]”, the “gcPBM binding intensity (ln)” value is 8.72 ± 0.35. Regarding “ATAGCTTTTATTTAAAGTACAAAAAGGATGTTGAAA [XGTACX_site3810]”, the “gcPBM binding intensity (ln)” value was found to be 8.46 ± 0.44. For “AAAAAAAAAAAAAAAACACACATACACGCACGCACA [CACACA_site7569]”, the “gcPBM binding intensity (ln)” value amounted to 9.35 ± 0.23.

In the case of “AACCAGTTGATGTGTACACATATAGTAATAATTTTA [CACACA_site5564]”, the “gcPBM binding intensity (ln)” value was 9.16 ± 0.52. The value for “TGAAAATATTTTATATGTACATATATTATCAATACA [XGTACX_site92]” was 8.64 ± 0.38.

As to “AAAAAAAAAAAAAAAACACACATAAAAATATAATAA [CACACA_site3855]”, the “gcPBM binding intensity (ln)” value was 8.74 ± 0.63. The value for “GGTGATAATAAGCATACACACACACCCAAAAAAAAA [CACACA_site8137]” was 9.59 ± 0.35; that for “AGCACCCACCAACACACACACACACCCACCCACCGA [CACACA_site368]” was 10.22 ± 0.028; that for “AAAAAAAAAAGACACACACACACACGGAGATATATA [CACACA_site6216]” was 10.4 ± 0.19. In the case of “CATATAAAAAGACACACACACACATATATATATATA [CACACA_site940]”, the “gcPBM binding intensity (ln)” value worked out at 9.92 ± 0.31.

With “TACACCCAGAAATGCACACACATATATATATATATA [CACACA_site5289]”, the “gcPBM binding intensity (ln)” value worked out at 10.26 ± 0.071. Take “TTCATTTTTTAAGCATCACACACGAAAGAACAAAGT [CACACA_site1122]”: the “gcPBM binding intensity (ln)” value is 8.98 ± 0.33. The value for “AGGATATGCAGACACACACACATATAGATTTATATA [CACACA_site7100]” was 9.56 ± 0.43; that for “ATACTAAAGAAACACACACACATATATATATAGAAT [CACACA_site100]” was 9.94 ± 0.28.

Turning to “ATACATCAAGGACACACACACACACCCACACCCACA [CACACA_site8013]”, the “gcPBM binding intensity (ln)” value amounted to 10.4 ± 0.27.

For the sequence “ATATTTATGGAATATACACACATGTATAATTACATA [CACACA_site7045]”, the “gcPBM binding intensity (ln)” value is 8.83 ± 0.4. Then “TTTTTTTTTTAAATGTGTCCTCATTATAATATATGT [XGTACX_site5331]”, with 8.65 ± 0.47; and “TTTCCCCCATATAATGAACACACACCCTCCTCATAA [CACACA_site8110]”, with 9.84 ± 0.41; and “TATACACCCTAAAATACACACACACCCACCCATATA [CACACA_site9380]”, with 10.06 ± 0.078.
